A selection: hits, their analogues and other compounds. The true share with any hit is near 3.3%.
M18AAP inhibitor – blocks P. falciparum M18 aspartyl aminopeptidase; recombinant PfM18AAP, H-Glu-NHMec fluorogenic cleavage; inhibition, % at 7.35 µM; 290,000 compounds, 1.2% hits; AID 1822;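 active = inhibition above the campaign mean inhibition over all tested compounds plus 3 SD, cut at about 28% in these data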;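 also: 0% = plate median of test compound wells and 100% = 2 mM ZnCl2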
UHRF1 binding – blocks human UHRF1 binding to methylated DNA. AID 687016. inhibition, % at 4.4 µM. UHRF1 binding to methylated oligo, TR-FRET. 370,000 compounds, 0.75% hits. Q96T88; in the data active = inhibition above about 21%;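 also: UHRF1 SRA domain binding a hemimethylated CpG hairpin DNA probe; 0% = median of test compound wells and 100% = reference inhibitor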
Target sequence (Q96T88 whole entry, looked up, the tested form may be a part): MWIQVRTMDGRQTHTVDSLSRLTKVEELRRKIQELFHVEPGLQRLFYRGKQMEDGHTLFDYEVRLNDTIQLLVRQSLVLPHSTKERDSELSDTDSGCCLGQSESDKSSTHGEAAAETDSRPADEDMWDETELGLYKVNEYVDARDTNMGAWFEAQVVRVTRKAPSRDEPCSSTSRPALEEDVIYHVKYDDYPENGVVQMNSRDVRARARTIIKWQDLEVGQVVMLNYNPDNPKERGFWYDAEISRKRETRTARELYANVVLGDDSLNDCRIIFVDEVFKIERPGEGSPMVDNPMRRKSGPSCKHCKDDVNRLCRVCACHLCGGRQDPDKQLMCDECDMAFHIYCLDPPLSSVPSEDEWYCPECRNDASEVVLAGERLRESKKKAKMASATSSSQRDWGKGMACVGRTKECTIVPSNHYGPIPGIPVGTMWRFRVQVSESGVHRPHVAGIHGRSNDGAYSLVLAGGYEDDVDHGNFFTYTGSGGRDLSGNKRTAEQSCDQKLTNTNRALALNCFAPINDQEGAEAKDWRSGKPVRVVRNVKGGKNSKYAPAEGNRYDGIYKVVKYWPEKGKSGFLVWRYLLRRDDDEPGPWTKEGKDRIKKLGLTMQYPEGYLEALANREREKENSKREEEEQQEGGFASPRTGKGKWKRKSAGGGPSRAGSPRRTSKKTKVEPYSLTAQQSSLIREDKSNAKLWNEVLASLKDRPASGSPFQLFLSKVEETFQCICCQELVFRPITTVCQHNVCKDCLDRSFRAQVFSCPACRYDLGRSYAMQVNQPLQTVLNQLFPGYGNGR
PRMT1 FP inh – PRMT1 (human) inhibition, primary screen. Q99873. recombinant PRMT1, activity-based probe fluorescence polarization. inhibition, % at 2.79 µM. 370,000 compounds, 1.3% hits. AID 652257;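 active = inhibition above about 21% made by adding two undisclosed values, limit read from the data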
PfG6PD inh – PfG6PD (Plasmodium falciparum) enzyme inhibition; PfGluPho enzyme, NADPH resazurin-diaphorase fluorescence; inhibition, % at 20 µM; 350,000 compounds, 0.78% hits; AID 504690;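 active = inhibition reaching at least a set limit at 20 µM in the primary screen, cut at about 59% in these data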;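 also: 0% = DMSO wells with substrate and 100% = DMSO wells lacking glucose-6-phosphate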
MBD2 inh – inhibitors of human MBD2 binding to methylated oligonucleotide; TR-FRET; inhibition, % at 4.4 µM; 370,000 compounds, 0.31% hits; AID 686964; in the data active = inhibition above about 13%
PRMT1 confirm – PRMT1 (human) inhibition, FP confirmation; shares compounds with PRMT1 FP inh; recombinant His-PRMT1, activity-based probe fluorescence polarization; inhibition, % at 2.79 µM; 3,300 compounds, 42% hits;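 active = mean inhibition across replicates above the hit cutoff derived for the earlier primary screen, cut at about 22% in these data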
* = called active by the depositor.

How did CC1CN(S(=O)(=O)c2cccc(C(=O)NCCCn3ccnc3)c2)CC(C)O1 (stereo not drawn) do in these assays?
M18AAP inhibitor: 2; UHRF1 binding: 1; PRMT1 FP inh: 2; PfG6PD inh: -6; MBD2 inh: -1

How did O=C1CC(NCCc2ccccc2)C(=O)N1CCc1ccccc1 (stereo not drawn) do in these assays?
M18AAP inhibitor: -9; UHRF1 binding: 3; PRMT1 FP inh: 38*; PfG6PD inh: -2; MBD2 inh: 1; PRMT1 confirm: 0

What do the screens show for `Cc1c(C(=O)O)oc2ccc3c(c12)C(O)CC(C)(C)O3` (stereo not drawn)?
M18AAP inhibitor: -3; UHRF1 binding: 3; PRMT1 FP inh: 6; PfG6PD inh: -8; MBD2 inh: 1

Results for O=C(O)C(c1ccccc1)C1CCCCC1O (stereo not drawn) ?
UHRF1 binding: 2; PRMT1 FP inh: 2; PfG6PD inh: 14; MBD2 inh: 4

Results for O=C1c2ccccc2-c2onc3ccc(N4CCCC4)c1c23 ?
M18AAP inhibitor: 5; UHRF1 binding: 23*; PRMT1 FP inh: 90*; PfG6PD inh: 45; MBD2 inh: 1; PRMT1 confirm: 74*

How did Cc1[nH]c2ccc(-c3n[nH]c(=S)n3-c3ccc(Br)cc3)cc2c1C do in these assays?
M18AAP inhibitor: -3; UHRF1 binding: -4; PRMT1 FP inh: 26*; PfG6PD inh: 7; MBD2 inh: 3; PRMT1 confirm: 10

How did CC(C)CNc1ccc2c(c1)OC[C@@H](CC(C)C)NS2(=O)=O do in these assays?
UHRF1 binding: -1; PRMT1 FP inh: 5; MBD2 inh: 1

What do the screens show for `N#CC1=C(N)C(C#N)(C#N)[C@H](c2ccoc2)[C@H]2CN(Cc3ccccc3)CC=C12`?
M18AAP inhibitor: 16; UHRF1 binding: -1; PRMT1 FP inh: 33*; PfG6PD inh: -3; MBD2 inh: -8; PRMT1 confirm: 5

How did C[C@H]1[C@@H](NC(=O)/C=C/c2ccccc2)CC[C@@]23CCCN2C(=O)CCC[C@@H]13 do in these assays?
UHRF1 binding: -5; PRMT1 FP inh: -3; MBD2 inh: -4

Results for CCCN1C(=O)S/C(=C\c2ccc(N3CCOCC3)o2)C1=O ?
M18AAP inhibitor: -4; UHRF1 binding: 2; PRMT1 FP inh: 26*; PfG6PD inh: 45; MBD2 inh: 2; PRMT1 confirm: -72

How did CCOc1ccc2nc(N/C(N)=N/S(=O)(=O)c3ccc(C)cc3)nc(C)c2c1 do in these assays?
UHRF1 binding: 0; PRMT1 FP inh: 0; PfG6PD inh: -6; MBD2 inh: 1

Results for NC(=O)c1ccc(-n2c(CCC(=O)O)ccc2-c2cccs2)cc1 ?
M18AAP inhibitor: 6; UHRF1 binding: 0; PRMT1 FP inh: 45*; PfG6PD inh: -14; MBD2 inh: 1; PRMT1 confirm: 14

Results for CCn1c(SCC(=O)Nc2ccc(S(=O)(=O)Nc3cc(C)nc(C)n3)cc2)nc2sc(C)c(C)c2c1=O ?
UHRF1 binding: -2; PRMT1 FP inh: -2; MBD2 inh: -13

Results for O=C1N=C(N2C=CC(=C3C=CNC=C3)C=C2)/C(=C/N=NC(=O)c2ccccc2O)S1 ?
M18AAP inhibitor: 29*; UHRF1 binding: -10; PRMT1 FP inh: 39*; PfG6PD inh: 4; MBD2 inh: -16; PRMT1 confirm: 23*

What do the screens show for `CCOc1ccccc1N1C(=O)CC(Sc2n[nH]c(-c3ccccc3)n2)C1=O` (stereo not drawn)?
M18AAP inhibitor: -55; UHRF1 binding: -2; PRMT1 FP inh: 73*; PfG6PD inh: 29; MBD2 inh: 0; PRMT1 confirm: 78*

Results for O=c1[nH]c(S)c(/C=C2\C=Nc3ccccc32)s1 ?
M18AAP inhibitor: 22; UHRF1 binding: -26; PRMT1 FP inh: 48*; PfG6PD inh: 3; MBD2 inh: -11; PRMT1 confirm: 31*

What do the screens show for `CC(C)C[C@H](NC1(C(=O)NCCc2c[nH]c3ccccc23)CCC1)C(=O)NCCCc1ccccc1`?
UHRF1 binding: 4; PRMT1 FP inh: -2; MBD2 inh: 1

How did C/C(CC(=O)NCc1ccco1)=N\NC(=O)Cc1cccc2ccccc12 do in these assays?
M18AAP inhibitor: 5; UHRF1 binding: -2; PRMT1 FP inh: 3; PfG6PD inh: -10; MBD2 inh: -1

Results for O=C(Nc1ccccc1)C1=C(c2ccccc2)S(=O)(=O)CCS1(=O)=O ?
M18AAP inhibitor: -33; UHRF1 binding: -1; PRMT1 FP inh: 47*; PfG6PD inh: 41; MBD2 inh: -5; PRMT1 confirm: 56*

Results for COc1ccc(/C=C2\SC(=O)N(CC(=O)Nc3ccc(O)cc3)C2=O)cc1OC ?
M18AAP inhibitor: 0; UHRF1 binding: 1; PRMT1 FP inh: 5; PfG6PD inh: -3; MBD2 inh: -1

Results for COc1ccccc1NC(=S)N1CCC(c2nc3cc(C)c(C)cc3[nH]2)CC1 ?
M18AAP inhibitor: -5; UHRF1 binding: 4; PRMT1 FP inh: 1; PfG6PD inh: -2; MBD2 inh: 4

What do the screens show for `CN=C(c1ccc(C)cc1)n1c(=S)nc(-c2ccc(C)cc2)n(C)c1=S`?
M18AAP inhibitor: 0; UHRF1 binding: 5; PRMT1 FP inh: 6; PfG6PD inh: 22; MBD2 inh: 4

Results for NC(=O)COC(=O)c1cc(-c2ccco2)nc2ccccc12 ?
M18AAP inhibitor: 0; UHRF1 binding: -7; PRMT1 FP inh: 28*; PfG6PD inh: 41; MBD2 inh: 1; PRMT1 confirm: 7

How did O=C(C1CCN(C2CC(=O)N(c3ccc(Cl)cc3)C2=O)CC1)N1CCOCC1 (stereo not drawn) do in these assays?
M18AAP inhibitor: -3; UHRF1 binding: -2; PRMT1 FP inh: 27*; PfG6PD inh: 16; MBD2 inh: -2; PRMT1 confirm: 10

What do the screens show for `COc1ccc2c3c(cccc13)C(=O)CC2`?
M18AAP inhibitor: 23; UHRF1 binding: -29; PRMT1 FP inh: 145*; PfG6PD inh: 43; MBD2 inh: -9; PRMT1 confirm: 81*

What do the screens show for `O=C1C2C3C=CC(CNS(=O)(=O)c4ccccc4[N+](=O)[O-])(O3)C2C(=O)N1c1ccccc1` (stereo not drawn)?
M18AAP inhibitor: -11; UHRF1 binding: 1; PRMT1 FP inh: 76*; PfG6PD inh: -4; MBD2 inh: -2; PRMT1 confirm: 42*

What do the screens show for `O[C@H](COc1ccc(F)cc1)CN1CCC(C(O)(c2ccccc2)c2ccccc2)CC1`?
UHRF1 binding: 1; PRMT1 FP inh: -1; MBD2 inh: -1

How did O=C(Cn1nc(-c2ccccc2)ccc1=O)NCCc1ccccc1F do in these assays?
UHRF1 binding: 1; PRMT1 FP inh: -5; MBD2 inh: -3

What do the screens show for `COc1ccc(/C=N/Nc2ccc([N+](=O)[O-])cc2)cc1Cn1cc([N+](=O)[O-])cn1`?
M18AAP inhibitor: 11; UHRF1 binding: 0; PRMT1 FP inh: 0; PfG6PD inh: 4; MBD2 inh: -4

How did CCCSc1nnc(NC(=O)CSc2sc3c(O)cc(=O)[nH]c3c2C#N)s1 do in these assays?
M18AAP inhibitor: 26; UHRF1 binding: 16; PRMT1 FP inh: 34*; PfG6PD inh: -6; MBD2 inh: 2; PRMT1 confirm: 15

Results for CC(=O)c1ccc(S(=O)(=O)NCC(=O)NC(c2nc3ccccc3[nH]2)C(C)C)cc1 (stereo not drawn) ?
UHRF1 binding: 1; PRMT1 FP inh: 34*; PfG6PD inh: 33; MBD2 inh: 2; PRMT1 confirm: 38*
